A selection: hits, their analogues and other compounds. The true share with any hit is near 1.2%.
Mm-Cpn inhibitor – inhibitors of Methanococcus maripaludis chaperonin TRiC (MmCpn); purified Mm-Cpn ATPase, ADP Transcreener TR-FRET; Potency, µM (series often up to 76.9 µM), inactives show top-dose activity, negative = inhibition, most hits filed as inhibitors; 330,000 tested, 0.031% active; further: potency means the concentration at half of the fitted maximal effect; on the % scale 0 is the no-effect control and ±100 the full control effect; nearly all actives have a fitted effect of over 80% in size
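TR-FRET (320 nm excitation; 590 and 665 nm emission) reports ADP made from 10 uM ATP by 25 nM enzyme; compounds were preincubated 10 min, reaction run 30 min, both at 37°C.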
RXFP1 antag – RXFP1 (human) relaxin receptor antagonism. Q9HBX9. HEK293-RXFP1, relaxin-stimulated cAMP HTRF, 30 min; active compounds read low. activity change, negative = inhibition, % at 57.5 µM. 350,000 tested, 0.59% active. AID 1259400;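 active means activity change of -60% or lower, but not beyond a set lower limit; inconclusive means change between -60% and -40%, or beyond the set limit; inactive means change above -40%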; further: on the % scale 0 is the no-effect control and ±100 the full control effect
Target sequence (Q9HBX9 whole entry, looked up): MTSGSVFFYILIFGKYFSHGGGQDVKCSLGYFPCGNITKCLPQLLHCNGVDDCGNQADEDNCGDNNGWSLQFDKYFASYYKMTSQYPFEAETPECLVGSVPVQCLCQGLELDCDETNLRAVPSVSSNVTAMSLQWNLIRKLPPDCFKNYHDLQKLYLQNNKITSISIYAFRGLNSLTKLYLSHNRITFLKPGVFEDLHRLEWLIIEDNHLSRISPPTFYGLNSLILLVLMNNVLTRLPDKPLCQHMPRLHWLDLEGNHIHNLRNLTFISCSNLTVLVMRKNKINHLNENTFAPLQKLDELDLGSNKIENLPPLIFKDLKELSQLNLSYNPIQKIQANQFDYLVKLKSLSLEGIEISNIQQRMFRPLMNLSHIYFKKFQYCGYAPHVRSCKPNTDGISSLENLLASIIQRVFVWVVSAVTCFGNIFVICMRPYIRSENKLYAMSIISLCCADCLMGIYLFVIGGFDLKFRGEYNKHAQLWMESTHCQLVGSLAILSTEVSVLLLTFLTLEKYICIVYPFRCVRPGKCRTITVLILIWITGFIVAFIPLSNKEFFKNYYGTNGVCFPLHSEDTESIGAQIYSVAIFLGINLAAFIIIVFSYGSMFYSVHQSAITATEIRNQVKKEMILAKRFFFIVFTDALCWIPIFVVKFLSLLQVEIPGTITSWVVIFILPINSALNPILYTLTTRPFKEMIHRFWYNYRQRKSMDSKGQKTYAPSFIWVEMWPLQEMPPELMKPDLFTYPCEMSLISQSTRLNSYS
gsp ag – agonists of gsp mutant (McCune-Albright syndrome) | AID 624287 | gsp mutant cells, cAMP HTRF, 30 min | 340,000 tested, 0.13% active | Potency, µM (titrated, usually from 76.9 µM), for inactives: top-dose activation (cAMP increase), usual class: activators; active means well fitted activation curve with a large enough effect; inconclusive means small, poorly fitted or top-dose-only effect, or another doubt; inactive means no such curve, though single readings can be large or run the other way; cell line not stated here;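 further: phosphodiesterase inhibitor Ro 20-1724 added with compounds to block cAMP breakdown; potency means the concentration at half of the fitted maximal effect; nearly all actives have a fitted effect of over 60% in size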
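Cells stably selected in G418 were plated at 2000/well, grown 16-24 hr, then given compounds in DMSO with the PDE inhibitor […] (300 uM solution added) for 30 min at 37C; cAMP was read by HTRF.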
gsp antagonist – antagonizes gsp, the McCune-Albright syndrome mutation; gsp-mutant cells, cAMP HTRF, 30 min; Potency, µM (titrated, usually from 76.9 µM), for the others: at the highest dose activity change, negative = inhibition, actives largely listed as inhibitors; 340,000 tested, 0.4% active; AID 624288; calls by dose curve; cell line not stated here;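 further: intracellular cAMP measured with PDE inhibitor Ro 20-1724 present during compound exposure; potency means the concentration at half of the fitted maximal effect; on the % scale 0 is the no-effect control and ±100 the full control effect; nearly all actives have a fitted effect of over 65% in size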
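HTRF cAMP measurement after 30 min RT detection following 30 min, 37C compound treatment alongside […] (added as 300 uM solution) in G418-selected cells seeded at 2000/well and grown 16–24 h.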
RXFP1 agonist – RXFP1 (human) receptor agonism; 370,000 tested, 0.3% active; Potency, µM (top dose mostly 57.5 µM), without a hit: at the highest dose activation, hits mostly activators; AID 2676; Q9HBX9; HEK293T-RXFP1 cAMP TR-FRET, 30 min; response scale: percent of porcine relaxin response, buffer zero; further: potency means the concentration at half of the fitted maximal effect; on the % scale 0 is the no-effect control and ±100 the full control effect; nearly all actives have a fitted effect of over 60% in size
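HEK293 cells stably expressing RXFP1, treated 30 min at 37C with compounds plus PDE4 inhibitor Ro 20174; cAMP measured by HTRF TR-FRET. Normalized to buffer and 29 nM porcine relaxin; EC50 by Hill fit.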
CCT chaperon mod – modulators of cytosolic chaperonin (CCT/TRiC) activity; purified chaperonin ATPase assay, HTRF ADP detection, 30 min; activity change, % (test concentration not listed), hits read low; 360,000 tested, 0.3% active; AID 651819; in the data active means activity change below about -30%; further: on the % scale 0 is the no-effect control and ±100 the full control effect
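ATPase activity: ADP formed was measured by HTRF Transcreener (665/615 nm ratio) after 30 min at 37 deg C with 10 uM ATP. Compounds screened at one 76 uM concentration against 40 or 20 nM TRiC in Tris pH 7.4/KCl/MgCl2/DTT buffer.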
The depositor's hits bear a star; ? = inconclusive; / = not tested or not shown; [ ] = dose if it differs, or a comment. Unless noted, the call rests on the fitted dose curve; in most records, active means well fitted curve in the direction sought with a large enough effect; inconclusive means small, poorly fitted or top-dose-only effect, or another doubt; inactive means no such curve, though single readings can be large; an effect the other way counts as inactive or inconclusive.

SMILES	Mm-Cpn inhibitor	RXFP1 antag	gsp ag	gsp antagonist	RXFP1 agonist	CCT chaperon mod
C=CCNC(=O)NC(=O)COC(=O)c1nc2nccc(C)n2n1	0.7%	4.0	?	5.2%	15.8µM*	-1.3
O=C1/C(=C\c2ccccc2)SC(=S)N1CCC(=O)N1CCCCC1CCO (stereo not given)	1.1%	?	-16.7%	8.9%	3.3%	-2.3
Cc1ccccc1C(=O)NN1CC(C(=O)OCc2ccc(Cl)c(Cl)c2)CC1=O (stereo not given)	2.4%	-0.2	6.1%	31.6µM*	-0.3%	1.8
Cc1cccc(OCC(=O)Nc2cccc(C(=O)OCc3cc(=O)n4c(C)csc4n3)c2)c1	/	-16.1	/	/	-0.1%	/
O=C(NN1CC(C(=O)OCc2ccc(Br)cc2)CC1=O)c1ccccc1 (stereo not given)	-0.4%	-6.5	27.6%	13.0%	0.0%	-1.1
CCn1c(C)nc2cc(C(=O)OC(C(F)(F)C(F)F)C(F)(F)C(F)F)ccc21	-4.7%	-4.7	10.8%	22.4µM*	-0.2%	1.1
CC1=NN(C(N)=S)C(=O)C1N=Nc1c(Br)cc(Br)cc1Br (stereo not given)	1.9%	-64.3*	9.2%	-9.7%	-3.1%	0.0
CCCCc1ccc(-n2nc3ccc(NC(=O)c4cc5ccccc5o4)cc3n2)cc1	/	-8.1	/	/	2.8%	/
COc1ccc(Cn2nc(-c3ccccc3)c(N3CCCCC3)cc2=O)cc1	1.0%	-12.2	-0.6%[15.4 µM]	1.7%	0.2%	-1.4
CCC(=O)c1ccc(OCC(=O)Nc2cc(S(=O)(=O)N3CCCCC3)ccc2N2CCN(CC)CC2)cc1	0.6%	-4.9	-23.7%[15.4 µM]	-12.1%	-1.3%	-120.8*
CCC(CC)c1nn2c(N)c(/C=C3\C=Nc4ccccc43)c(=O)nc2s1	0.1%	-6.9	-1.6%[15.4 µM]	3.4%	-0.7%	1.3
Cc1ccc(C(=O)O)cc1Nc1nc2ccccc2n2nnnc12	/	-7.3	/	/	5.2%	/
O=C(OCc1c(F)cccc1Cl)c1cnccn1	0.8%	9.5	?	14.9%	0.5%	-40.4*
Cc1ccc(S(=O)(=O)Nc2ccccc2C=Nc2cccc(C)c2C)cc1	-4.2%	-65.6*	2.0%[15.4 µM]	-17.7%	-2.9%	-2.4
Cc1cn([C@H]2C[C@H](F)[C@@H](CO)O2)c(=O)[nH]c1=O	/	-5.8	/	/	/	/
CCN(CC)S(=O)(=O)c1cccc(NC(=O)Nc2cccc(C(F)(F)F)c2)c1	-23.2%	-15.5	-33.4%	31.6µM*	-1.1%	-0.7
CNC(=O)c1ccc(Nc2nnc(-c3ccc(C)c(S(=O)(=O)NC(C)(C)C)c3)c3ccccc23)cc1	/	-7.8	/	/	-1.7%	/
Cc1cc(/C=C2\NC(=S)NC2=O)c(C)n1-c1cccnc1	-0.6%	-5.1	-0.1%[15.4 µM]	-2.4%	0.5%	-82.7*
COc1ccccc1NC(=O)CSc1nc(=O)n2cc(C)ccc2n1	-1.5%	3.0	17.8µM*	15.4%	22.6%	1.0
COc1ccccc1N1CCN(c2ccc(=O)n(CC(=O)NCc3ccc(F)cc3)n2)CC1	/	0.9	/	/	0.1%	/
CC(C)c1ccc(NC(=O)C2CCCN(S(=O)(=O)c3ccc4[nH]c(=O)ccc4c3)C2)cc1 (stereo not given)	/	7.2	/	/	18.1%	/
COc1ccc(S(=O)(=O)N2CCOCC2)cc1NC(=O)CSc1ccccc1	0.5%	-8.4	2.9%	-6.9%	-2.9%	2.9
O=C1c2[nH]nc(-c3ccccc3O)c2C(c2ccc(Cl)cc2)N1CCc1ccccc1 (stereo not given)	/	-14.3	/	/	-1.2%	/
O=C(CCN1C(=O)c2ccccc2S1(=O)=O)Nc1ccc(F)c(F)c1F	1.2%	-76.0*	0.8%[15.4 µM]	3.7%	0.2%	-2.5
COc1ccccc1-c1sc2ccccc2c1-c1ccc2c(c1)OCCO2	20µM*	/	?	-5.5%	0.4%	-6.1
SMILES	Mm-Cpn inhibitor	RXFP1 antag	gsp ag	gsp antagonist	RXFP1 agonist	CCT chaperon mod
Cc1ccc(-c2cn3c(n2)sc2cc(C(=O)NC4CCCCCC4)ccc23)cc1	/	-7.0	/	/	7.0%	/
CC(C)CN(C(=O)CSc1ncnc2ccccc12)C1CCS(=O)(=O)C1 (stereo not given)	-2.6%	3.1	-3.9%	-14.4%	6.4%	3.8
OC1(c2ccc(OC(F)F)cc2)CSC(=Nc2cccnc2)N1Cc1ccco1 (stereo not given)	-4.4%	-31.1	-16.6%	31.6µM*	4.3%	0.5
COc1cccc(-n2c(-c3ccco3)nc3c(cnn3-c3ccc(C)cc3)c2=O)c1	/	-34.7	/	/	4.1%	/
CCN(C(=O)COC(=O)CSc1ccc([N+](=O)[O-])cc1)C1CCS(=O)(=O)C1 (stereo not given)	0.9%	-7.9	-5.5%[15.4 µM]	6.2%	-2.9%	3.4
CN1C(=O)/C(=C/c2ccccc2F)Sc2ccc(C(=O)NCC3CCCO3)cc21 (stereo not given)	0.2%	-9.4	?	31.6µM*	-0.1%	-1.8
Cc1cc(/C=C2\SC(=S)N(Cc3ccco3)C2=O)c(C)n1-c1cccnc1	-0.4%	2.3	-26.0%	1.6%	-2.3%	-2.5
CCCCCCCCCCCCOCCO	/	-8.3	/	/	/	/
O=c1cc(N2CCCCC2)c(-c2ccccc2)nn1Cc1ccccc1	-2.4%	-119.7*	-0.6%[15.4 µM]	?	0.3%	-1.5
Cc1ccc(-c2c(C(=O)N/N=C/c3ccc4c(c3)OCO4)nnn2-c2nonc2N)cc1	-3.3%	-6.9	21.1%	25.1µM*	4.8%	-0.5
COc1ccc(NC(=S)NCc2ccccc2)c(OC)c1	1.7%	-73.2*	-2.6%	-0.1%	0.3%	-0.5
Cc1cccc(CS(=O)(=O)c2ncc(Cl)c(C(=O)NCc3ccc4c(c3)OCO4)n2)c1	-0.6%	-86.9*	0.1%	-2.5%	0.1%	-6.4
Cc1ccc(OCC(=O)OC2=C(C(=O)c3ccccc3)N(C)S(=O)(=O)c3ccccc32)cc1	/	-7.8	/	/	-0.1%	/
O=C(NCCOC(=O)c1ccc([N+](=O)[O-])cc1)c1cccnc1	-0.9%	22.7	17.8µM*	1.9%	?	1.4
Cc1ncc(CO)c2c1Oc1nc(-c3ccccc3F)nc(SCC(=O)N(C)c3ccccc3)c1C2	-1.8%	-91.0*	-23.2%	39.8µM*	-0.5%	-0.6
COc1ccccc1N1CCN(c2cc(C)nc3nncn23)CC1	/	7.7	/	/	7.7%	/
Cn1cc(-c2cc3n(n2)CCC(=O)N3CCCC(=O)Nc2ccccc2Cl)c2ccccc21	/	-16.5	/	/	1.2%	/
CCC(C)n1ncn(-c2ccc(N3CCN(c4ccc(OC[C@H]5CO[C@](Cn6cncn6)(c6ccc(Cl)cc6Cl)O5)cc4)CC3)cc2)c1=O (stereo not given in full)	/	-27.3	/	/	/	/
Cc1cc(C)n2nc(C(=O)Nc3ccc4c(c3)OCCO4)nc2n1	-4.9%	16.1	?	-3.8%	14.1µM*	-1.1
Cc1cccc(-c2nc3c4ccccc4n(Cc4cccc(Cl)c4)c(=O)n3n2)c1	/	12.7	/	/	0.9%	/
CCC(=O)N1CCc2cc(S(=O)(=O)CCC(=O)NCc3cccc(OC)c3)ccc21	-1.1%	?	0.2%	10.8%	1.2%	-65.8*
CCn1cc(/C=C(\NC(=O)c2ccc(C)cc2)C(=O)NCCCn2ccnc2)c2ccccc21	/	/	/	/	-1.5%	/
O=C(CNC(=O)N1CC(=O)Nc2ccccc21)Nc1ccc(Cl)cc1	2.7%	-60.9*	-55.2%	-10.1%	0.9%	-0.7

Source: PubChem BioAssay
